IP6K1 inh: blocks human inositol hexakisphosphate kinase 1. activity change, % (series mostly up to about 58 µM). Q92551. actives 0.81% (n = 140,000). IP6K1 kinase, ADP-Glo luminescence, 2 h; stronger effect = lower value; in the data active = activity change below about -25%; also: % is scaled to controls: 0 for no effect and ±100 for the full control effect
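ADP-Glo luminescence measures ADP made by human IP6K1 during a 2 h RT reaction with ATP/IP6 (mix at 1.3 mM/130 uM); top library doses 57.5 and 19.1 uM final.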
KDM5B inh: blocks human KDM5B histone demethylase activity; KDM5B demethylase, FDH-coupled NADH fluorescence (FDH is formaldehyde dehydrogenase); Q9UGL1; Potency, µM (doses to about 57.7 µM), hits mostly inhibitors; actives 2.6% (n = 220,000); active = well fitted inhibition curve with a large enough effect; inconclusive = small, poorly fitted or top-dose-only effect; inactive = no such curve, though single readings can be large or run the other way; also: potency is read from the fitted curve at half-maximal effect; 0% is about no effect; nearly all actives have a fitted effect of over 70% in size
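Here, H3K4me3 peptide (12.5 µM in substrate mix) is demethylated by KDM5BΔAP, 200 nM final, after 10 min compound exposure. Formaldehyde product is coupled through FDH (0.25 U/mL in mix) to NADH fluorescence; 30-min ΔRFU feeds dose-response curves.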
* = called active by the depositor; i = inactive; ? = inconclusive; . = not tested or not shown. An excerpt weighted towards active compounds, which were near 2.8% of everything screened.

SMILES | IP6K1 inh | KDM5B inh
Cc1cc2cc(-c3c(C)noc3C)nc(NCc3cccc(F)c3)c2o1 | 6.5 | i
Cc1cc(=O)oc2c(C=O)c(O)ccc12 | -11.5 | .
COc1cccc(C(=O)N(C)C2CCc3ccccc32)c1 (stereo not drawn) | -0.4 | i
Cc1cc(C)cc(NC(=O)Cn2ccn3nc4c(c3c2=O)CCCC4)c1 | -2.5 | 35.5µM*
COc1ccc(-c2noc(-c3nc(Cc4cccc(F)c4)no3)n2)cc1 | 15.0 | 28.2µM*
O=C1COc2ccc(Nc3ccccc3)nc2CN1CCOc1ccccc1 | -8.4 | 39.8µM*
O=C(NCc1cccc(Cl)c1)c1nc2sccn2c1-c1ccc(F)cc1 | 2.1 | .
CCN(CC)C(=O)Cn1ncc2c([nH]c3ccccc32)c1=O | 21.3 | ?
O=C(NCc1csc(-c2cnccn2)n1)C1CNCCO1 (stereo not drawn) | -3.6 | ?
CC(C)n1nc(OC(C)(C)C(=O)NCCOc2ccccc2)c2cc(CN3CCOCC3)ccc21 | -7.9 | 28.2µM*
COc1cccc(NC(=O)Cn2cc(OC)c(=O)cc2CSc2ccc(F)cc2)c1 | . | i
COc1cccc(-c2cc(-c3ccccc3OC)nc3c(C)noc23)c1 | -22.8 | ?
COC(=O)[C@]12C[C@H](CC(=O)N3CCC(c4ccccc4)CC3)C(=O)N(Cc3ccco3)C1=C[C@H](C1CCCC1)O[C@@H]2C | . | i
CCN(Cc1ccccc1)C(=O)c1cc2c(N3CCCC3)nc(C)cn2n1 | -0.6 | 25.1µM*
Cc1nc(N2CCOCC2)c2c(C(=O)N3CCN(c4cc(Cl)ccc4C)CC3)c(C)oc2n1 | 5.0 | i
CCN1CCN(c2ccc(-c3nc(CCCc4ccccc4)no3)cn2)CC1 | -4.9 | ?
COc1cc(CN(C)C(=O)c2c(C)noc2-c2cccc(F)c2)cc(OC)c1OC | 29.2 | i
CCN(CC)c1ccc(C(=O)NCc2nnc3cc(-c4nc(C(C)C)no4)ccn23)cc1 | 2.7 | ?
O=C1CC(C(=O)Nc2ccc(F)cc2)c2ccc(F)cc2N1 (stereo not drawn) | . | i
COc1cc(NC(=O)CN2C(=O)CN(C)C(=O)c3ccccc32)cc(OC)c1OC | -5.9 | i
COc1cccc(CNC(=O)C=C(C)C)c1 | . | i
CCCCCN1CCc2ccccc2OCC(=O)N(C)[C@@H](Cc2ccc(OCC(=O)OC)cc2)C1=O | 24.8 | .
CCCCn1c(=O)[nH]c(=O)c2c1nc(COC(=O)Cc1ccccc1)n2CCC | . | i
Cc1cc(C(=O)CSc2nc3ccccc3o2)c(C)n1C | . | i
Cc1noc(-c2ccc(OC3CN(C(=O)c4cccc5[nH]ccc45)C3)cc2)n1 | 3.9 | 28.2µM*
SMILES | IP6K1 inh | KDM5B inh
COc1cccc(OC2CN(C(=O)c3[nH]c4c(C)cc(C)cc4c3C)C2)c1 | -12.0 | ?
O=C(NCCCc1ccccc1)C1(CCO)CCN(c2ncccn2)C1 (stereo not drawn) | 18.5 | 25.1µM*
Cc1ccc(-c2noc([C@@H]3C[C@@H](O)CN3Cc3cccnc3)n2)cc1F | 5.2 | i
CSc1ccc(-c2ccc3c(c2)C(=O)N2CC[C@H](NC(=O)C4CCCC4)[C@H]2C(=O)N3)cc1 | 0.1 | 25.1µM*
N#Cc1cccnc1N1CCN(Cc2ccccc2F)C(CCO)C1 (stereo not drawn) | 2.8 | ?
CC1=C[C@@H](CN2CCOCC2)[C@H](C(C)C)C[C@H]1Cc1nnc(-c2ccc(N(C)C)cc2)o1 | 10.2 | 35.5µM*
C[S+](=O)([O-])CCn1ncc2cc(OCC3CCN(CCC(F)(F)F)CC3)ccc21 | 1.0 | i
COc1ccc(NC(=O)c2cc3c(N(C)Cc4ccccc4)nc(C)cn3n2)cc1 | 12.2 | 31.6µM*
CCn1cnc2c1c(=O)n(CC(=O)Nc1ccccc1OC(F)F)c(=O)n2Cc1ccccc1 | . | i
c1ccc(-n2nnnc2NCCCNC2CCCCC2)cc1 | . | i
COc1ccc(CCc2nc3nccc(-c4ccc(OC)cc4F)n3n2)cc1 | 1.1 | 22.4µM*
COCCCNC(=O)C1(C)CN(Cc2ccccc2)Cc2ccc(NCC(C)C)nc21 (stereo not drawn) | 12.6 | i
COc1ccc(NC(=O)C2(C#N)CCCC2)cc1 | . | i
N#Cc1ccc(CN2C[C@@H]3C[C@H]2C(=O)N(Cc2ccccc2)c2ccccc2O3)cc1 | -18.2 | 28.2µM*
Cc1ccccc1Nc1cc2c(nc1-c1ccccc1)nc(C(=O)NCCN(C)C)n2C | 8.1 | 35.5µM*
CC(C)CCN1CCC(N2CCN(C(=O)CCCc3ccccc3)CC2)C1=O (stereo not drawn) | 25.6 | i
CC(=O)N1CCC(Nc2cc(-c3ccc(Cl)cc3)nc3c(C)noc23)CC1 | -9.6 | i
CN(C)C(=O)c1ccc2nccn2c1 | -7.7 | 126µM*
COc1ccccc1-c1ccnc(N[C@H]2CO[C@H]3[C@@H]2OC[C@@H]3NS(C)(=O)=O)n1 | -8.7 | 35.5µM*
CN1CCN(CCCNc2nccc(-c3ccccn3)n2)CC1 | -9.5 | 28.2µM*
COc1cc(F)ccc1-c1nccc2c(=O)cc(N3CCN(C)CC3)oc12 | -7.6 | ?
CCc1noc(-c2cccn3c(CNC(=O)c4ccc(C)c(F)c4)nnc23)n1 | 4.3 | ?
O=C(N[C@H]1CCN2C(=O)c3cc(-c4ccccc4)ccc3NC(=O)[C@H]12)C1CCCC1 | -5.7 | i
COc1cc(F)ccc1-c1ccnc2nc(-c3cccs3)nn12 | -1.2 | ?
Cc1nn(-c2ccc(Cl)nn2)c2c1C(c1coc3ccccc3c1=O)CC(=O)N2 (stereo not drawn) | . | i
SMILES | IP6K1 inh | KDM5B inh
CCC(=O)N1CCN(c2nc3c(s2)CC(C(=O)NC2CCCCCC2)CC3)CC1 (stereo not drawn) | 25.7 | i
COc1ccc(C(=O)N[C@@H]2CN(c3ncccn3)C[C@H]2CN(C)C)cc1OC | 14.5 | 28.2µM*
O=C(NCCOc1ccc2ccccc2c1)c1cnc2ccccc2n1 | . | i
CCOc1cccc(CNCc2ccco2)c1 | . | i
Cc1ncc2n1C(=O)N(C1CCN(Cc3ccc(F)cc3)CC1)C2 | 9.7 | i
O=C(NC1CN(c2ccnc3ccnn23)C1)c1cncc(Br)c1 | 3.3 | .
COC(=O)N(C)c1c(N)nc(-c2nn(Cc3ccccc3F)c3ncccc23)nc1N | 1.8 | .
Cc1ccc(NC(=O)N2CCc3c(c4ccccc4n3CC3CC3)C2)cc1 | 4.6 | 22.4µM*
COc1ccc(CN(C)Cc2cc(=O)n3[nH]c(-c4cccc(C)c4)cc3n2)cc1 | . | i
O=S(=O)(c1ccccc1)c1nc(-c2cccs2)oc1SCc1ccccc1F | 9.2 | ?
Cc1nnc(-c2cc(-c3cccc(F)c3)ccn2)n1Cc1ccccc1 | -1.1 | i
O=C(NCCc1ccccc1)c1cc(Cl)ccn1 | . | i
Cc1cn2nc(C(=O)Nc3ccccc3)cc2c(N(C)Cc2ccccc2)n1 | -12.7 | 28.2µM*
Cc1cccc2ncc(C(=O)N3CC[C@H](CO)[C@@H](O)C3)c(=O)n12 | 7.5 | 22.4µM*
Cc1cc(-c2cc3c(n(Cc4cccnc4)c2=O)CCN(C(=O)CCc2ccccc2)C3)ccc1F | 8.2 | 25.1µM*
COCCC1(C(=O)O)CCN(c2ccnc3c(C(F)(F)F)cccc23)CC1 | -0.3 | i
O=c1c2c(nc3cc[nH]n13)CCN(S(=O)(=O)c1ccc3c(c1)CCC3)C2 | 0.0 | ?
CCc1noc(-c2cccn3c(CNC(=O)CCc4ccc(OC)cc4)nnc23)n1 | 9.7 | i
COc1ccc(CCC(=O)N2C[C@@H](Oc3ccccc3)C[C@@H]2C(=O)N2CCOCC2)cc1 | 19.4 | i
Cc1nc(NC2CCCCC2)ncc1C(=O)O | -11.9 | 31.6µM*

High-throughput results as filed in PubChem.
